# Inconclusive results are not listed. Values without a mark were called inactive. Activity calls are given as the source filed them. The call rests on the fitted dose curve; in most records, active means well fitted cell-killing curve with a large enough effect; inconclusive means small, poorly fitted or top-dose-only effect; inactive means flat fitted curve, though single readings scatter.
# Experiment: Cellular viability qHTS for adrenocortical cancer (ACC) cell line SW-13 (AID 1963989); further: nearly all actives have a fitted effect of over 65% in size;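 on activity (max response): cells grown in serum-free medium with ITS supplement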
# Details: SW-13 ACC cells viability, CellTiter-Glo, 48 h; activity (max response): hits give low values
# Source text: PI: Naris Nilubol, MD Surgical Oncology Program, National Cancer Institute (NCI) National Institute of Health (NIH), Bethesda, Maryland Adrenocortical cancer (ACC) is a rare malignancy with poor survival outcomes and few treatment options. Currently, mitotane is the only FDA-approved therapy for ACC. Although adjuvant radiation therapy is rarely utilized, it has the potential to improve survival in select cases. Through a quantitative high-throughput drug screen (qHTS), we identified auranofin (AF), a thioredoxin reductase (TXNRD) inhibitor, as a promising candidate drug. This study aims to evaluate whether AF can enhance the efficacy of radiation therapy in the treatment of ACC. Two human ACC cell lines, SW-13 and NCI-H295R, were screened using the National Center for Advancing Translational Sciences (NCATS) Pharmaceutical Collection (NPC) and the Mechanism Interrogation PlatE (MIPE) library (~4,991 compounds). CellTiter-Glo (Cat # G7570, Promega, Madison, WI) was utilized to measure cell viability. Described herein are the results of the corresponding viability assay.
# PROTOCOL TABLE (as described by Inglese J, Shamu CE and Guy RK. 2007) SEQUENCE No. (e.g., 1, 2, 3, etc.); […] (e.g., Cells, Incubation, Reagent, etc.); VALUE; DESCRIPTION. 1; Cells; 5 uL; white, solid-bottom, 1536-well tissue-culture treated plates. 2; Time; overnight culture at 37C with 5% CO2. 3; Compounds and control; 23 nL; Kalypsis pin tool (Wako USA) equipped with a 1536-well pin head to transfer to the assay plates. 4; Time; 48 hours; 37C with 5% CO2. 5; Reagent; 4 uL; CellTiter-Glo luminescent substrate mix. 6; Time; 20 min at room temperature. 7; Detection; Luminescence; ViewLux plate reader NOTES (numbers refer to Sequence numbers above) 1. SW13 cells were harvested from a T175 flask and resuspended in ITS-supplemented DMEM serum-free medium at a concentration of 300 000 cells/mL. Then 5 uL of resuspended cells were dispensed into each well of white, solid-bottom, 1536-well tissue-culture-treated plates using a multidrop combi dispenser. The plates were covered with stainless steel gasket lids. 2-3. The plates were cultured overnight at 37C with 5% CO2. Twenty-three nL of compounds (eight selected concentrations from the NPC / MIPE) or positive control (10 mM stock of bortezomib) in DMSO was transferred to each well of the assay plate using a pin tool (Kalypsys, San Diego, CA, USA). The final concentration of the compounds in the 5 uL assay volume ranged from 0.5 nM to 46 uM. 4-6. After 48 hours of incubation at 37C and 5% CO2, 4 uL of CellTilter-Glo luminescent substrate mix (Promega, Madison, WI, USA) was added to each well. Then the plates were incubated for 20 minutes at room temperature. 7. After incubation, luminescence was measured using a ViewLux plate reader (PerkinElmer, Waltham, MA, USA) with a clear filter was used to measure the number of metabolically competent cells. To determine compound activity in the qHTS assay, the titration-response data for each sample was plotted and modeled by a four-parameter logistic fit yielding IC50 and efficacy (maximal response) values. […] REFERENCES: Inglese J, Shamu CE and Guy RK, Reporting data from high throughput screening of small molecule libraries, Nature Chemical Biology, 2007, 3(8): 438-441. doi.org/10.1038/nchembio0807-438.
# On the % scale 0 is the no-effect control and ±100 the full control effect.
Structure (SMILES),activity (max response) [%],Potency
Cc1cccc(-c2[nH]ncc2-c2ccc(F)c(-c3cnn(CCO)c3)c2)n1,-6.75,–
C=CCn1c(=O)c2cnc(Nc3ccc(N4CCN(C)CC4)cc3)nc2n1-c1cccc(C(C)(C)O)n1,–,3.55 µM (active)
O=c1ccn([C@@H]2O[C@H](CO)[C@@H](O)[C@H]2O)c(=O)[nH]1,-5.6,–
CC(C)OC(=O)c1cc(C(=O)OC(C)C)cc([N+](=O)[O-])c1,4.98,–
C[C@@H]1CN(c2c(F)c(F)c3c(=O)c(C(=O)O)cn(C4CC4)c3c2F)C[C@H](C)N1,12.9,–
CN(C)c1ccc(-c2nc3ncc(Cl)c(N4CCN(CC(=O)Nc5nccs5)CC4)c3[nH]2)cc1,-12.9,–
CN1CCN(CC(=O)N2c3ccccc3C(=O)Nc3cccnc32)CC1,-3,–
CCCCNC(=O)NS(=O)(=O)c1ccc(C)cc1,2.87,–
Oc1cc2c(cc1O)C1c3ccc(O)c(O)c3OCC1(O)C2 (stereo not given),-7.46,–
COc1cc2ncnc(Nc3ccc(F)c(Cl)c3)c2cc1NC(=O)/C=C/CN1CCCCC1,–,0.708 µM (active)
CCCS(=O)(=O)Nc1ccc(F)c(C(=O)c2c[nH]c3ncc(-c4ccc(Cl)cc4)cc23)c1F,-1.45,–
CCOC(=O)N[C@@H]1CC[C@@H]2[C@@H](C1)C[C@H]1C(=O)O[C@H](C)[C@H]1[C@H]2/C=C/c1ccc(-c2cccc(F)c2)cn1,-18,–
CNC(=O)c1ccc(-c2cnc3ncc(Cc4ccc5ncccc5c4)n3n2)cc1F,0.555,–
COCCNCCCn1c(C(=O)CF)c(-c2ccc(C)cc2)c2c(N)ncnc21,7.79,–
CCOC(=O)c1cccc(N)c1,-1.69,–
CN(C)CCCO[C@@H]1[C@H]2OC(C)(C)O[C@H]2O[C@@H]1C(O)CO (stereo not given in full),7.54,–
O=C1CSC(=O)N1C(CCc1ccncc1)COc1ccc(-c2cccc([N+](=O)[O-])c2)cc1 (stereo not given),–,7.08 µM (active)
CN(C)CCOC(=O)C(c1ccccc1)C1(O)CCCC1 (stereo not given),6.08,–
N#CNC(=NCCCCCCOc1ccc(Cl)cc1)Nc1ccncc1,–,0.0398 µM (active)
CCOC(N)=O,11.5,–

Structure (SMILES),activity (max response) [%],Potency
Clc1ccc(COC(Cn2ccnc2)c2ccc(Cl)cc2Cl)c(Cl)c1 (stereo not given),–,17.8 µM (active)
c1ccc2sc(SN3CCOCC3)nc2c1,3.28,–
O=C1C(Cl)=C(NCCN2CCOCC2)C(=O)c2ncccc21,–,3.55 µM (active)
CC(CC(C#N)(c1ccccc1)C(C)C)N(C)C (stereo not given),3.72,–
CCOC(=O)C1=C[C@@H](OC(CC)CC)[C@H](NC(C)=O)[C@@H](N)C1,7.32,–
COc1cc2c(cc1OC)C1CC(=O)C(CC(C)C)CN1CC2 (stereo not given),-1.87,–
CC(C)NNC(=O)c1ccncc1,1.43,–
CNC[C@H](O)[C@@H](O)[C@H](O)[C@H](O)CO,1.47,–
Cn1cc[nH]c1=S,12,–
CC(C)C(=O)OCc1cccc(OC(=O)[C@@H]2N3C(=O)[C@@H](NC(=O)Cc4ccccc4)[C@H]3SC2(C)C)c1,14.5,–
C=CC(=O)Nc1cc2c(Nc3ccc(F)c(Cl)c3)ncnc2cc1OCCCN1CCOCC1,–,3.55 µM (active)
CCN1C(=O)c2ccccc2C1Nc1ccc(OCCN2CCCCC2)cc1 (stereo not given),0.694,–
NC(=O)NNc1ccccc1,-10.9,–
CN(C)CCN(Cc1ccsc1)c1ccccn1,6.67,–
Nc1nc(N)c(-c2ccccc2)s1,6.99,–
O=C1O[C@H](CO)[C@@H](O)[C@H](O)[C@H]1O,5.91,–
O=C(NO)c1cnc(NC2(c3ccccc3)CC2)nc1,–,10 µM (active)
Cn1c(NC[C@@H](N)Cc2ccccc2)nc(-c2ccncc2)c(-c2ccc3ccccc3c2)c1=O,–,28.2 µM (active)
CN1[C@@H]2CC(OC(=O)[C@H](CO)c3ccccc3)C[C@H]1[C@@H]1O[C@@H]12 (stereo not given in full),1.78,–
NCc1ccc(OCCCc2sc(-c3ccc4c(c3)/C(=N/Nc3nc5ccccc5s3)CCC4)nc2C(=O)O)cc1,-8.27,–

# Reference: PubChem BioAssay (NCATS)
